{"source": "PubChem BioAssay (Tox21)", "note": "Where “and” joins values, the source holds several entries; their conditions need not be identical. Equal entries are not always repeated. Results filed as inconclusive are left out. A number with no mark means an inactive call. Calls of active or inactive are those of the source. Calls follow the shape of the dose curve; as a rule, active = well fitted curve in the direction sought with a large enough effect in the repeat runs; inconclusive = weak or mixed curves; inactive = no such curve, though single readings can be large; an effect the other way counts as inactive or inconclusive. % is scaled to controls: 0 for no effect and ±100 for the full control effect; potency is read from the fitted curve at half-maximal effect.", "data": [{"experiment": "qHTS RealTime-Glo MT Cell Viability Assay in HEK293 cells - 40 hour (AID 1224874); also: nearly all actives have a fitted effect of over 50% in size", "details": "RealTime-Glo luminescence; max response: active compounds read low", "in_short": "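600 cells/well were plated with the nonlytic NanoLuc/prosubstrate reagent, pre-incubated 5 h, then given 23 nL of compound in DMSO. Incubation at 37 C for 40 h, with luminescence from viable-cell-reduced substrate read repeatedly from 0 h.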", "units": {"max response": "%"}, "values": [{"molecule": "CCCC[N+](=O)[O-]", "max response": 1.79}, {"molecule": "BrCC1CO1", "note": "(configuration not stated)", "max response": 5.87}, {"molecule": "CCC1(c2ccccc2)CCC(=O)NC1=O", "note": "(configuration not stated)", "max response": -2.24}, {"molecule": "ClC(Cl)(Cl)Cl", "max response": 2.56}, {"molecule": "CCc1ccc(C2CCNCC2)cc1", "max response": 7.03}, {"molecule": "CC(C)C(C)(N)C#N", "note": "(configuration not stated)", "max response": -5.83}, {"molecule": "CC(C)(C)C(=O)C(Cl)Cl", "max response": -2.49}, {"molecule": "CN(C)C(=O)Oc1cc(OC(=O)N(C)C)cc(C(O)CNC(C)(C)C)c1", "note": "(configuration not stated)", "max response": -1.56}, {"molecule": "C=C(Cl)CSC(=S)N(CC)CC", "max response": -15}, {"molecule": "CN(C)CCc1c[nH]c2cccc(OP(=O)(O)O)c12", "max response": -0.389}, {"molecule": "Cn1c(N)nc2c3cccnc3ccc21", "max response": -11}, {"molecule": "O=C1C2CC=CCC2C(=O)N1SC(Cl)(Cl)Cl", "note": "(configuration not stated)", "Potency": "43.5 µM (active) and 3.41 µM (active)"}, {"molecule": "CCNc1nc(NCC)nc(SC)n1", "max response": -13.3}, {"molecule": "N[C@@H](Cc1ccc(Oc2cc(I)c(O)c(I)c2)c(I)c1)C(=O)O", "max response": 5.88}, {"molecule": "Clc1ccc(C(Cl)(Cl)Cl)cn1", "max response": 1.5}, {"molecule": "CCNc1nc(Cl)nc(NC(C)(C)C)n1", "max response": -11}, {"molecule": "COc1ccc2c(C(=O)c3ccc(Cl)cc3)c(C)n(CC(=O)O)c2c1", "max response": 3.79}, {"molecule": "CCCOC(=O)c1cncn1C(C)c1ccccc1", "note": "(configuration not stated)", "max response": -0.62}, {"molecule": "CCOC(=O)C(Cl)Cc1cc(-n2nc(C)n(C(F)F)c2=O)c(F)cc1Cl", "note": "(configuration not stated)", "max response": 2.36}, {"molecule": "COc1ccc(CN2CCNCC2)c(OC)c1OC", "max response": 5.58}, {"molecule": "CCOP(=S)(OCC)SCCl", "max response": -0.801}, {"molecule": "CC(=O)OCC1=C(C(=O)O)N2C(=O)[C@@H](N)[C@H]2SC1", "max response": 21.8}, {"molecule": "C=CCc1cc(OC)c2c(c1)OCO2", "max response": 8.43}, {"molecule": "N#CC(Br)(Br)C(N)=O", "max response": -10}, {"molecule": "NCC1(CC(=O)O)CCCCC1", "max response": 1.23}, {"molecule": "[O-][Br+2]([O-])O", "max response": 3}, {"molecule": "NNC(N)=O", "max response": 0.384}, {"molecule": "CNC(=O)O/N=C(/CSC)C(C)(C)C", "max response": -0.61}, {"molecule": "CCCCCCCCSC(=O)Oc1cc(Cl)nnc1-c1ccccc1", "max response": 6.25}]}, {"experiment": "A CellTox Green Cytotoxicity Assay to monitor cytotoxicity in HEK293 cells - 24 hour (AID 1224875); also: nearly all actives have a fitted effect of over 45% in size", "details": "CellTox Green fluorescence; series mostly up to 76.8 µM; activity change: at the top concentration", "in_short": "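HEK293 cells, 600/well, were preincubated 5 hours and then exposed to compounds at 37 C for up to 40 hours. A cell-impermeant cyanine dye staining dead-cell DNA was read by fluorescence at 0, 8, 16, 24, 32 and 40 h time points.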", "values": [{"molecule": "CCCC[N+](=O)[O-]", "activity change": "-0.424%"}, {"molecule": "BrCC1CO1", "note": "(configuration not stated)", "activity change": "4.48%"}, {"molecule": "CCC1(c2ccccc2)CCC(=O)NC1=O", "note": "(configuration not stated)", "activity change": "-8.98% [at 35.3 µM, active compounds read high]"}, {"molecule": "ClC(Cl)(Cl)Cl", "activity change": "1.7%"}, {"molecule": "CCc1ccc(C2CCNCC2)cc1", "activity change": "0.926% [at 35.3 µM, active compounds read high]"}, {"molecule": "CC(C)C(C)(N)C#N", "note": "(configuration not stated)", "activity change": "-2.87%"}, {"molecule": "CC(C)(C)C(=O)C(Cl)Cl", "activity change": "-9.57%"}, {"molecule": "CN(C)C(=O)Oc1cc(OC(=O)N(C)C)cc(C(O)CNC(C)(C)C)c1", "note": "(configuration not stated)", "activity change": "-41.5% [at 35.3 µM, active compounds read high]"}, {"molecule": "C=C(Cl)CSC(=S)N(CC)CC", "activity change": "11.3%"}, {"molecule": "O=P(O)(O)CN(CP(=O)(O)O)CP(=O)(O)O", "activity change": "29.5% [at 15.8 µM, active compounds read high]"}, {"molecule": "CN(C)CCc1c[nH]c2cccc(OP(=O)(O)O)c12", "activity change": "-12.9%"}, {"molecule": "Cn1c(N)nc2c3cccnc3ccc21", "activity change": "-8.35%"}, {"molecule": "CCNc1nc(NCC)nc(SC)n1", "activity change": "-1.64%"}, {"molecule": "N[C@@H](Cc1ccc(Oc2cc(I)c(O)c(I)c2)c(I)c1)C(=O)O", "activity change": "-16.5% [at 35.3 µM, active compounds read high]"}, {"molecule": "Clc1ccc(C(Cl)(Cl)Cl)cn1", "Potency": "34.7 µM (active)"}, {"molecule": "CCNc1nc(Cl)nc(NC(C)(C)C)n1", "activity change": "2.84%"}, {"molecule": "COc1ccc2c(C(=O)c3ccc(Cl)cc3)c(C)n(CC(=O)O)c2c1", "activity change": "1.95% [at 35.3 µM, active compounds read high]"}, {"molecule": "CCCOC(=O)c1cncn1C(C)c1ccccc1", "note": "(configuration not stated)", "activity change": "-3.45% [at 35.3 µM, active compounds read high]"}, {"molecule": "CCOC(=O)C(Cl)Cc1cc(-n2nc(C)n(C(F)F)c2=O)c(F)cc1Cl", "note": "(configuration not stated)", "activity change": "-1.88%"}, {"molecule": "COc1ccc(CN2CCNCC2)c(OC)c1OC", "activity change": "-2.05% [at 35.3 µM, active compounds read high]"}, {"molecule": "CCOP(=S)(OCC)SCCl", "activity change": "25.9%"}, {"molecule": "CC(=O)OCC1=C(C(=O)O)N2C(=O)[C@@H](N)[C@H]2SC1", "activity change": "11.8% [at 15.8 µM, active compounds read high]"}, {"molecule": "CC#Cc1cc(C)nc(Nc2ccccc2)n1", "activity change": "-3.27%"}, {"molecule": "N#CC(Br)(Br)C(N)=O", "activity change": "-10.8%"}, {"molecule": "C=C1CC[C@@]2(O)[C@H]3Cc4ccc(O)c5c4[C@@]2(CCN3CC2CC2)[C@H]1O5", "activity change": "8.01% [at 35.3 µM, active compounds read high]"}, {"molecule": "CC[C@H](O)C(C[C@H](C)N(C)C)(c1ccccc1)c1ccccc1", "activity change": "-5.05%"}, {"molecule": "NCC1(CC(=O)O)CCCCC1", "activity change": "4.22% [at 35.3 µM, active compounds read high]"}, {"molecule": "[O-][Br+2]([O-])O", "activity change": "-9.38% [at 35.3 µM, active compounds read high]"}, {"molecule": "NNC(N)=O", "activity change": "0.484%"}, {"molecule": "CNC(=O)O/N=C(/CSC)C(C)(C)C", "activity change": "-9.13%"}, {"molecule": "CC(Cc1ccccc1)NCCCCl", "note": "(configuration not stated)", "activity change": "-4.68% [at 35.3 µM, active compounds read high]"}, {"molecule": "CCCCCCCCSC(=O)Oc1cc(Cl)nnc1-c1ccccc1", "activity change": "-0.974%"}, {"molecule": "CC(C)(C)c1cc(O)ccc1O", "Potency": "inactive"}]}]}
